According to the supplement of paper PMC10849652:
About 7,900 targets were measured; listed, in parts, are those with a hit and a random draw of the rest. About 0.6% of all pairs of compound and target were hits. Unmarked numbers belong to inactive results.

Experiments:
Assay in all cases: log2 fold change, soluble protein after heating vs DMSO (PISA); higher = thermal stabilisation; K562 cells, 10 uM, 30 min; active = over 0.2 and 3.5 SD of the protein, either way, in both replicates (recomputed)
[1] = compound: CS(=O)(=O)c1ccc(-c2cnc(N)c(C(=O)Nc3ccccc3)n2)cc1
How it was run: (§1)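 K562 cells at 2×10^6 cells/mL were treated with 10 μM compound for 30 min. Aliquots were heated for 3 min across 48°C-58°C, pooled, and extracted in PBS with 0.5% NP-40 at 4°C; soluble protein was the supernatant after 21,000xg for 90 min. Soluble protein was quantified by TMTpro 16plex LC-MS/MS with channel sums equalised, and reported as log2 fold change in thermal stability against DMSO controls, with values from duplicates.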

crizotinib = compound: C[C@@H](Oc1cc(-c2cnn(C3CCNCC3)c2)cnc1N)c1c(Cl)ccc(F)c1Cl [crizotinib]
How it was run: as §1

[2] = compound: C[C@@H]1COCCN1C2=NC(=NC(=C2)C3(CC3)S(=O)(=O)C)C4=C5C=CNC5=CC=C4
How it was run: as §1

[3] = compound: C[C@H](C1=CC=C(C=C1)C(=O)NC2=C3C=CNC3=NC=C2)N
How it was run: as §1

duvelisib = compound: C[C@H](Nc1ncnc2nc[nH]c12)c1cc2cccc(Cl)c2c(=O)n1-c1ccccc1 [duvelisib]
How it was run: as §1

gandotinib = compound: Cc1cc(Nc2cc(CN3CCOCC3)c3nc(C)c(Cc4ccc(Cl)cc4F)n3n2)n[nH]1 [gandotinib]
How it was run: as §1

tozasertib = compound: Cc1cc(Nc2cc(N3CCN(C)CC3)nc(Sc3ccc(NC(=O)C4CC4)cc3)n2)n[nH]1 [tozasertib]
How it was run: as §1

[4] = compound: Cc1cc(SCc2sc(-c3ccc(C(F)(F)F)cc3)nc2C)ccc1OCC(=O)O
How it was run: as §1

doramapimod = compound: Cc1ccc(-n2nc(C(C)(C)C)cc2NC(=O)Nc2ccc(OCCN3CCOCC3)c3ccccc23)cc1 [doramapimod]
How it was run: as §1

ispinesib = compound: Cc1ccc(C(=O)N(CCCN)[C@@H](c2nc3cc(Cl)ccc3c(=O)n2Cc2ccccc2)C(C)C)cc1 [ispinesib]
How it was run: as §1

bafetinib = compound: Cc1ccc(NC(=O)c2ccc(CN3CC[C@H](N(C)C)C3)c(C(F)(F)F)c2)cc1Nc1nccc(-c2cncnc2)n1 [bafetinib]
How it was run: as §1

[5] = compound: Cc1cccc(CC(=O)N2CCc3c2ccc(-c2cn(C)c4ncnc(N)c24)c3F)n1
How it was run: as §1

nilotinib = compound: Cc1cn(-c2cc(NC(=O)c3ccc(C)c(Nc4nccc(-c5cccnc5)n4)c3)cc(C(F)(F)F)c2)cn1 [nilotinib]
How it was run: as §1

[6] = compound: Cc1nc(Nc2n[nH]c3c2CN(C(=O)N[C@H](CN(C)C)c2ccccc2)C3(C)C)c2sccc2n1
How it was run: as §1

dasatinib = compound: Cc1nc(Nc2ncc(C(=O)Nc3c(C)cccc3Cl)s2)cc(N2CCN(CCO)CC2)n1 [dasatinib]
How it was run: as §1

[7] = compound: Cc1ncc(-c2ccnc(Nc3ccc(S(C)(=O)=O)cc3)n2)n1C(C)C
How it was run: as §1

[8] = compound: Cn1cc(-c2ccc3c(c2)CCN3C(=O)Cc2cccc(C(F)(F)F)c2)c2c(N)ncnc21
How it was run: as §1

[9] = compound: Cn1cc(-c2ccc3nnc(C(F)(F)c4ccc5ncccc5c4)n3n2)cn1
How it was run: as §1

tipifarnib = compound: Cn1cncc1[C@@](N)(c1ccc(Cl)cc1)c1ccc2c(c1)c(-c1cccc(Cl)c1)cc(=O)n2C [tipifarnib]
How it was run: as §1

mubritinib = compound: FC(F)(F)c1ccc(/C=C/c2nc(COc3ccc(CCCCn4ccnn4)cc3)co2)cc1 [mubritinib]
How it was run: as §1

UniProt Q15418, sequence (Q15418 whole entry, looked up): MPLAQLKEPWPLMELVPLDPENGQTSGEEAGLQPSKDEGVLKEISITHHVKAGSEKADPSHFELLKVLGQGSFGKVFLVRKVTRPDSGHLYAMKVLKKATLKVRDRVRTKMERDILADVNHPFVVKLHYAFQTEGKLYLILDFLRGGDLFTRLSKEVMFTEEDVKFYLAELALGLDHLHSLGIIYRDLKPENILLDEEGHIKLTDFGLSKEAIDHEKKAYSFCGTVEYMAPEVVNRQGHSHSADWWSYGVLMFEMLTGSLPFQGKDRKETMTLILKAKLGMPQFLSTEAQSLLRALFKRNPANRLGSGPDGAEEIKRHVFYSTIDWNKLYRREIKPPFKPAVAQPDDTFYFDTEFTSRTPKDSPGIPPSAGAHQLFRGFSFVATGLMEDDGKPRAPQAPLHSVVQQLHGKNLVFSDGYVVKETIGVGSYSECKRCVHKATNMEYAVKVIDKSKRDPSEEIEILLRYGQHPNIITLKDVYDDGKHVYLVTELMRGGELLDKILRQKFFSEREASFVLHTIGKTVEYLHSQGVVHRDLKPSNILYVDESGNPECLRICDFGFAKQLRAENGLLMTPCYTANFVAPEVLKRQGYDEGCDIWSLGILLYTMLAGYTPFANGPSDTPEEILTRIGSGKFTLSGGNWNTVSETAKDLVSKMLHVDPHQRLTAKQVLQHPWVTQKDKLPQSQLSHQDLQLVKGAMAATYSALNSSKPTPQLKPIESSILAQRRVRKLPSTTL
UniProt Q9UKL0, sequence (Q9UKL0 whole entry, looked up): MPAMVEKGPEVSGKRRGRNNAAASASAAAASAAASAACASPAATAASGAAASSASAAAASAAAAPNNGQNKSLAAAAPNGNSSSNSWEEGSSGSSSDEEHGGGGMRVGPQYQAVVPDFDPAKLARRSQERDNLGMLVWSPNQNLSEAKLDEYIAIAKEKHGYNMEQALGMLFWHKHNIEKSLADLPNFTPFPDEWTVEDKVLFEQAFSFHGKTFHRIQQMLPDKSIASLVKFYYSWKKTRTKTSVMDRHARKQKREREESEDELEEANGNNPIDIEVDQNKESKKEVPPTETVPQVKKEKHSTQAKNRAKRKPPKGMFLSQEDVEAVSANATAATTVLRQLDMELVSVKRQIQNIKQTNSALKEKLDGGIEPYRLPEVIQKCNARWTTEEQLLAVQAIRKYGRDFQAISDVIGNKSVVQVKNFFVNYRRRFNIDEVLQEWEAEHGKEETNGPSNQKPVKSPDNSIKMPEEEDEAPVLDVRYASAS
UniProt P52306, sequence (P52306 whole entry, looked up): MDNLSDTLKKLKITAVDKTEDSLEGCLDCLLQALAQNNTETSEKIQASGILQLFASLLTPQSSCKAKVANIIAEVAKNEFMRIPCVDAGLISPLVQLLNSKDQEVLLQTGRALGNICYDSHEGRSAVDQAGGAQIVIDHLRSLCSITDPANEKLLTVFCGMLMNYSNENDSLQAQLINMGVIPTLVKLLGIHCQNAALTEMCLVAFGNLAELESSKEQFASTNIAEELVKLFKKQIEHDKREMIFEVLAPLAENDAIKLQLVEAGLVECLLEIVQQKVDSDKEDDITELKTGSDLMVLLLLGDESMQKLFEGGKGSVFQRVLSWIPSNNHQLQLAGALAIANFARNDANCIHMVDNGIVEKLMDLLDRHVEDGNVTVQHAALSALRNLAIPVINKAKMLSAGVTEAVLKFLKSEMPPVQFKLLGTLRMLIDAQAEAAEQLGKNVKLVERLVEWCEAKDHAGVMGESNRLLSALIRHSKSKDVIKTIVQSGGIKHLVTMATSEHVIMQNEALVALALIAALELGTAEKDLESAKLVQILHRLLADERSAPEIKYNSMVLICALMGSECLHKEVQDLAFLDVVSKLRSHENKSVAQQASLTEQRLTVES
UniProt Q8NEM2, sequence (Q8NEM2 whole entry, looked up): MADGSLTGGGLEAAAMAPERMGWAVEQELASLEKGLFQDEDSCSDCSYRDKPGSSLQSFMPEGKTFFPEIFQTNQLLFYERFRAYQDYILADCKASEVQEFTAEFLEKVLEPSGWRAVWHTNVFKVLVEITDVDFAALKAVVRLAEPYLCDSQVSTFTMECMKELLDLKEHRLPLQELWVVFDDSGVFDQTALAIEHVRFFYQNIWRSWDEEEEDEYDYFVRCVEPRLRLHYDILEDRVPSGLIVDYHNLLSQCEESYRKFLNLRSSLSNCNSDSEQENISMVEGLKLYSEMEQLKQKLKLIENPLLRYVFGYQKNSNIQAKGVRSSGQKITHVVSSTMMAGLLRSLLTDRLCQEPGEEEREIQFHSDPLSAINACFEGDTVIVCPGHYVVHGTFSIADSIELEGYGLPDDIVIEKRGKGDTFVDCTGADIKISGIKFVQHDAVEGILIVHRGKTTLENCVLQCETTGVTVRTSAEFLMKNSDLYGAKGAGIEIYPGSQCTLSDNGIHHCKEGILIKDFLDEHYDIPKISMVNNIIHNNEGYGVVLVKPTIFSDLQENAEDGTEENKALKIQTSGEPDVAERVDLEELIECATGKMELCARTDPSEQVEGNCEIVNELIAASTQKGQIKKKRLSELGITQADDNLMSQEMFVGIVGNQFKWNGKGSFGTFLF
UniProt Q96EE3, sequence (Q96EE3 whole entry, looked up): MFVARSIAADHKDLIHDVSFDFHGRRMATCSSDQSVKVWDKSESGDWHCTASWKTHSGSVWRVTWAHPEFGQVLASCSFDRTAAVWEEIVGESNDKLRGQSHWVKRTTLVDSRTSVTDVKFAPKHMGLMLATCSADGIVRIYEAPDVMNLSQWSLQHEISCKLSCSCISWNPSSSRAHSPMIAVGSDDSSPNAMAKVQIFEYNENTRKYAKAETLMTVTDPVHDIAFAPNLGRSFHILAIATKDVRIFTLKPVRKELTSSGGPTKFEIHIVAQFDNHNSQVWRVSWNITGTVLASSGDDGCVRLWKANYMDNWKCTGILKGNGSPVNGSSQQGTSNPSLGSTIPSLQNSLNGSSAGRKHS
UniProt P11233, sequence (P11233 whole entry, looked up): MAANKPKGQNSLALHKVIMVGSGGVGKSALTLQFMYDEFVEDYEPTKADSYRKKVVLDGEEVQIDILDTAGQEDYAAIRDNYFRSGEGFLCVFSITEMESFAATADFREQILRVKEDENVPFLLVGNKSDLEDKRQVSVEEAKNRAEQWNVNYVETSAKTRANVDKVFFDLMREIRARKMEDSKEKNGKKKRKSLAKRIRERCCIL
UniProt Q13530, sequence (Q13530 whole entry, looked up): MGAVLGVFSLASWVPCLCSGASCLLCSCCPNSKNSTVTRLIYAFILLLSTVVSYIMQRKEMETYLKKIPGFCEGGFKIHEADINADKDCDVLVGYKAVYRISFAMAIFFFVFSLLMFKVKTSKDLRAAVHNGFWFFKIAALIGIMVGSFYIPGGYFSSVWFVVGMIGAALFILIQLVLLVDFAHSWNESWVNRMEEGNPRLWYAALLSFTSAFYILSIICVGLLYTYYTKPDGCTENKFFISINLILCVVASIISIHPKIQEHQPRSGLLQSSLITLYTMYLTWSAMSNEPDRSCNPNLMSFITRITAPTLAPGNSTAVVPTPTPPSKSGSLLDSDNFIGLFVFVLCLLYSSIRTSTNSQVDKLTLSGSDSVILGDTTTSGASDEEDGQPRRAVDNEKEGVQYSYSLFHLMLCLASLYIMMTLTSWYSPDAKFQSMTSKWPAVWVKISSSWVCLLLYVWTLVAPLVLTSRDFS
UniProt Q8TD22, sequence (Q8TD22 whole entry, looked up): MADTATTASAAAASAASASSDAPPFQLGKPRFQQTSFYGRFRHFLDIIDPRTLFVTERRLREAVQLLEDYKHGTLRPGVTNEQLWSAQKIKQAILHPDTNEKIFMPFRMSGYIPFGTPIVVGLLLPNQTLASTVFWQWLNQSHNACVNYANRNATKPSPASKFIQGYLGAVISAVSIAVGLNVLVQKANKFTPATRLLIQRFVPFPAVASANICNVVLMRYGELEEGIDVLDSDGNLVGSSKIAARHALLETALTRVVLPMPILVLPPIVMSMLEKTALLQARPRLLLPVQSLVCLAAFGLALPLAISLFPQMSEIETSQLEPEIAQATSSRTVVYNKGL
UniProt Q8TC12, sequence (Q8TC12 whole entry, looked up): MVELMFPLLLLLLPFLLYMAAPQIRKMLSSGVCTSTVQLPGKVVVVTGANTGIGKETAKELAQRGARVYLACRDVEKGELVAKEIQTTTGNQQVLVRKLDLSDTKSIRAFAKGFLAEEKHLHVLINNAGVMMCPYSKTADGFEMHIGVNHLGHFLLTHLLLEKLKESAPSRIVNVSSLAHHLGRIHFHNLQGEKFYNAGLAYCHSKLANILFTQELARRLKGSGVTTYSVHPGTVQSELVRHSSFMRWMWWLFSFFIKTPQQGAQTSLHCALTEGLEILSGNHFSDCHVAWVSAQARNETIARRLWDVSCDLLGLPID
UniProt Q8WWV3, sequence (Q8WWV3 whole entry, looked up): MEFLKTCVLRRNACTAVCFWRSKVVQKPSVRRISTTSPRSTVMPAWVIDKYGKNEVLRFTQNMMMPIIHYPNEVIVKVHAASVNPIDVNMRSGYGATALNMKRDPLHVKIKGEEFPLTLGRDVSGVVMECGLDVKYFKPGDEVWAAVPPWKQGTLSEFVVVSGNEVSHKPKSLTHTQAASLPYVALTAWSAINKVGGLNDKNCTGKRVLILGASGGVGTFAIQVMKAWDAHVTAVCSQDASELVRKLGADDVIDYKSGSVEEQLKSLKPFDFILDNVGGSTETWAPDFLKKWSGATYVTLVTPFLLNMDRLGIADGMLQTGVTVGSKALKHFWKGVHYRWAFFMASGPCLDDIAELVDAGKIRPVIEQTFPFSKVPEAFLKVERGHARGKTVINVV

Target | log2 fold change [1] | log2 fold change (crizotinib) | log2 fold change [2] | log2 fold change [3] | log2 fold change (duvelisib) | log2 fold change (gandotinib) | log2 fold change (tozasertib) | log2 fold change [4] | log2 fold change (doramapimod) | log2 fold change (ispinesib) | log2 fold change (bafetinib) | log2 fold change [5] | log2 fold change (nilotinib) | log2 fold change [6] | log2 fold change (dasatinib) | log2 fold change [7] | log2 fold change [8] | log2 fold change [9] | log2 fold change (tipifarnib) | log2 fold change (mubritinib)
SHCBP1 (UniProt Q8NEM2) | 0.092 | -0.077 | 0.043 | 0.119 | -0.021 | -0.124 | 0.098 | 0.169 | 0.02 | -0.096 | -0.017 | 0.041 | -0.207 | -0.459 (active) | -0.091 | 0.003 | 0.223 | 0.004 | 0.299 | 0.1
RPS12 (UniProt P25398) | -0.041 | 0.078 | -0.098 | 0.165 | -0.061 | 0.124 | -0.003 | -0.011 | 0.012 | 0.017 | 0.112 | 0.006 | 0.002 | 0.126 | 0.08 | -0.012 | -0.013 | -0.004 | 0.049 | -0.08
RPS9 (UniProt P46781) | -0.075 | 0.02 | -0.401 | 0.278 | -0.146 | 0.188 | 0.055 | 0.024 | 0.174 | -0.04 | 0.318 | -0.001 | 0.003 | 0.206 | 0.106 | -0.035 | -0.176 | -0.088 | 0.067 | -0.09
SERINC3 (UniProt Q13530) | 0.15 | -0.228 | 0.017 | 0.225 | 0.162 | -0.088 | 0.046 | 0.096 | -0.051 | -0.17 | -0.031 | -0.035 | 0.02 | 0.039 | -0.123 | 0.07 | -0.014 | -0.077 | -0.115 | 0.009
RDH11 (UniProt Q8TC12) | 0.164 | -0.303 | 0.082 | 0.116 | 0.11 | 0.115 | -0.029 | 0.425 (active) | 0.098 | -0.365 | -0.119 | -0.048 | 0.099 | -0.112 | -0.079 | -0.03 | 0.015 | -0.022 | 0.059 | -0.033
SEH1L isoform 1 (UniProt Q96EE3) | -0.03 | 0.04 | -0.008 | -0.028 | 0.016 | -0.069 | 0.011 | 0.01 | 0.011 | 0.054 | -0.083 | 0.051 | 0.012 | -0.081 | -0.008 | -0.028 | 0.015 | -0.037 | -0.11 | 0.031
RBM33 (UniProt Q96EV2) | -0.01 | 0.058 | -0.063 | -0.077 | 0.016 | 0.03 | -0.019 | 0.043 | -0.022 | -0.085 | -0.055 | 0.012 | -0.036 | -0.143 | 0.013 | -0.11 | 0.024 | -0.013 | 0.085 | -0.004
RALA (UniProt P11233) | 0.026 | 0.112 | 0.088 | -0.097 | -0.046 | -0.001 | 0.016 | -0.009 | -0.009 | 0.03 | -0.026 | 0.178 | 0.064 | -0.012 | 0.027 | -0.026 | 0.014 | 0.043 | -0.06 | 0.015
RCOR1 (UniProt Q9UKL0) | 0.011 | -0.033 | 0.095 | 0.071 | 0.088 | -0.046 | 0.005 | 0.041 | 0.001 | -0.031 | 0.011 | 0.021 | -0.034 | -0.107 | -0.063 | -0.062 | -0.005 | 0.033 | -0.087 | 0.07
RAP1GDS1 isoform 5 (UniProt P52306) | 0.061 | -0.062 | 0.08 | 0.009 | -0.009 | -0.066 | 0.079 | 0.036 | -0.014 | -0.096 | 0.097 | 0.07 | -0.077 | -0.105 | -0.083 | 0.042 | -0.005 | 0.03 | -0.041 | 0.026
SEC23IP (UniProt Q9Y6Y8) | 0.142 | -0.238 | 0.055 | 0.039 | 0.021 | -0.212 | -0.002 | 0.074 | 0.043 | -0.166 | -0.23 | 0.036 | -0.017 | -0.061 | -0.143 | -0.026 | 0.148 | 0.009 | -0.057 | 0.014
RPS15 (UniProt P62841) | 0.032 | 0 | -0.174 | 0.45 (active) | -0.078 | 0.137 | -0.071 | -0.045 | 0.032 | -0.003 | 0.087 | -0.09 | 0.033 | 0.221 | 0.133 | -0.106 | -0.194 | -0.027 | 0.082 | -0.044
RPS2 (UniProt P15880) | -0.045 | 0.043 | -0.369 | 0.286 | -0.162 | 0.202 | -0.007 | 0.007 | 0.131 | -0.162 | 0.284 | 0 | 0 | 0.198 | 0.13 | -0.035 | -0.216 | -0.105 | 0.077 | -0.095
SFXN5 (UniProt Q8TD22) | 0.144 | 0.021 | 0.073 | -0.137 | -0.07 | -0.026 | -0.015 | 0.076 | -0.055 | 0.049 | -0.3 (active) | 0.017 | -0.052 | 0.049 | 0.084 | 0.134 | 0.107 | 0.093 | 0.022 | 0.041
RPS6KA1 isoform 2 (UniProt Q15418) | 0 | -0.259 | 0.138 | -0.066 | 0.03 | -0.199 | 0.002 | 0.066 | -0.026 | 0.021 | -0.051 | 0.081 | -0.002 | -0.569 (active) | -0.281 | -0.044 | -0.019 | 0 | -0.056 | 0.041
RTN4IP1 (UniProt Q8WWV3) | 0.015 | -0.084 | 0.064 | -0.045 | 0.276 | 0.117 | -0.108 | 0.225 | 0.041 | -0.137 | -0.178 | -0.07 | 0.171 | -0.194 | 0.189 | -0.008 | 0.121 | 0.168 | 0.041 | 0.122
